Cycloheximide cs: Cycloheximide Counterscreen for Small Molecule Inhibitors of Shiga Toxin; cell reporter, cycloheximide protein synthesis inhibition counterscreen; max response, %; hit rate 12% among 300,000; AID 2314, 2010; in the data active means max response mostly above about 13%, no sharp cut-off; inactive means mostly below about 14%; further: read at 38.3 µM for the half of the compounds with a filed dose; 0% is about no effect
Pf growth 48h: Primary qHTS for delayed death inhibitors of the malarial parasite plastid, 48 hour incubation | P. falciparum luciferase growth in erythrocytes, 48 h | Potency, µM (highest dose often 28.7 µM), inactives show top-dose activity change, negative = inhibition, actives largely listed as inhibitors | hit rate 5.9% among 310,000 | AID 504832, 2011; further: potency means the concentration at half of the fitted maximal effect; on the % scale 0 is the no-effect control and ±100 the full control effect
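Erythrocytes infected with P. falciparum carrying an integrated firefly luciferase reporter (2% hematocrit, 0.1% parasitemia final) were exposed to compounds in RPMI 1640 with 0.5% Albumax at 37 C, 5% CO2. Growth inhibition was scored as reduced luminescence.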
Pf growth 96h: Primary qHTS for delayed death inhibitors of the malarial parasite plastid, 96 hour incubation; P. falciparum luciferase reporter growth, 96 h; Potency, µM (series often up to 28.7 µM), for the others: at the top dose activity change, negative = inhibition, hits mostly inhibitors; hit rate 6.9% among 320,000; AID 504834, 2011; further: potency means the concentration at half of the fitted maximal effect; on the % scale 0 is the no-effect control and ±100 the full control effect
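Erythrocytes infected with luciferase-expressing P. falciparum were dispensed at 2% hematocrit and 0.05% parasitemia (final), then incubated with compounds 96 hours at 37 C in 5% CO2. Luminescence after detection reagent addition reported growth.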
HCMV antiviral: qHTS Assay for inhibitors of the human cytomegalovirus (HCMV) | hit rate 4.5% among 410,000 | activity change, negative = inhibition, % at 57.5 µM | HFF cells, HCMV-luciferase reporter, 72 h; hits give low values; in the data active means activity change below about -60%; inconclusive means no clear call, values can overlap the other calls; inactive means above about -39%; further: on the % scale 0 is the no-effect control and ±100 the full control effect
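Inhibition of viral replication was scored as loss of reporter luminescence in HFFs infected with HCMV-luciferase (MOI 1 PFU/cell) for 72 h; compounds tested at 2 doses, normalized to buffer and Salinomycin controls.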
Shiga toxin inh: A qHTS for Small Molecule Inhibitors of Shiga Toxin; Vero cells, Shiga toxin protein synthesis inhibition reporter; hit rate 9.2% among 290,000; inhibition, % at 38.7 µM; in the data active means inhibition mostly above about 28%, no sharp cut-off; inactive means mostly below about 43%; further: 0% is about no effect
* hit, by the source's call; i = inactive; ? = inconclusive; . = not tested or not shown; [ ] = dose if it differs, or a comment. Hits are enriched below; roughly 20% of the tested compounds scored in any of these assays. Unless noted, the call rests on the fitted dose curve; in most records, active means well fitted inhibition curve with a large enough effect; inconclusive means small, poorly fitted or top-dose-only effect, or another doubt; inactive means no such curve, though single readings can be large or run the other way.

SMILES	Cycloheximide cs	Pf growth 48h	Pf growth 96h	HCMV antiviral	Shiga toxin inh
COc1ccc(C2C(C#N)=C(N)N(N(C)C)C3=C2C(=O)CC(C)(C)C3)cc1 (configuration not stated)	1.5	3.1%	165.7%	-16.3	-5.5
CCN(CC)CC(=O)Nc1sc(C)cc1C(=O)c1ccccc1	4.7	3.29µM*	-12.3%	0.2	2.7
C=CCC1C=C(Cc2ccccc2)CC(CC=C)N1 (configuration not stated)	-6.4	?	4.3%	-18.6	4.2
Fc1ccccc1CNc1nc(NCC2CC2)nc2ccsc12	.	.	.	-86.7*	.
CCN(CC(=O)Nc1ccc(NC(C)=O)cc1)C(=O)CN1C(=O)NC(C)(c2ccc3ccccc3c2)C1=O (configuration not stated)	.	.	.	-24.6	.
COCCn1nnnc1CN(CCc1ccccc1)Cc1cc2ccc(C)cc2[nH]c1=O	-3.4	?	10.4µM*	-0.7	-4.8
Cc1ccc(C(=O)NC(=S)Nc2ccc(NC(=O)c3cccs3)cc2)cc1[N+](=O)[O-]	-2.3	-0.9%	9.28µM*	-78.3*	-2.5
CN(Cc1c(C(=O)N/N=C/c2cc(F)ccc2F)nnn1-c1nonc1N)C1CCCCC1	-1.8	?	32.8%	5.2	-4.4
Cc1cccc(Cn2cnc3c(cnn3-c3ccc(Cl)cc3)c2=O)c1	.	.	.	8.7	.
C[C@H](O)C#Cc1cnc2c(c1)C(=O)N([C@H](C)CO)C[C@@H](C)[C@@H](CN(C)Cc1ccc(-c3ccccc3)cc1)O2	.	.	.	-70.9*	.
O=C(CCCCCNC(=O)c1ccccc1)N/N=C/c1ccc(O)cc1O	-8.6	?	?	-14.5	-15.6
O=c1cc(CN2CCN(c3ccccc3F)CC2)c2ccccc2o1	.	.	.	-13.6	.
Cc1ccc(C(c2ccccc2)c2c(C)[nH]c3ccccc23)s1 (configuration not stated)	.	.	.	-83.4*	.
CCOc1ccc(NC(=O)c2ccc(NC(=O)c3cn4c5c(c(N6CCN(C)CC6)c(F)cc5c3=O)OCC4C)cc2)cc1 (configuration not stated)	0.8	2.33µM*	2.62µM*	-3.9	-5.1
COc1ccc(O)c(C(=O)CC(=O)c2ccccc2)c1	42.8*	401.1%	417.6%	.	87.8
Cc1ccccc1NC(=O)COC(=O)c1ccc2c(c1)OCCO2	.	-8.9%	19.1%	-22.3	.
Cc1ccc2c(c1)-c1c(cnn1CC(=O)N1CCN(c3ccccc3F)CC1)CO2	.	.	.	-87.5*	.
O=C(N/N=C/c1c[nH]c2ccccc12)c1ccncc1	-0.8	11.8%	11.7µM*	13.7	13.5
CC(C)(C)C(=O)NC(=S)Nc1sc2c(c1C#N)CCCCC2	19.4*	19.2%	19.1%	10.0	37.8
Cc1ccc(NC(=S)N2CCC(c3nc4ccccc4s3)CC2)cc1	11.9	?	0.0%	-24.1	18.2
CC(NC(=O)COc1cc(=O)n(C)c2ccccc12)c1ccc2c(c1)OCCO2 (configuration not stated)	-2.4	13.6%	8.28µM*	45.9	-3.8
c1ccc(CC2CCN(c3nnnn3-c3ccccc3)CC2)cc1	9.2	?	-27.1%	-1.8	-5.8
Cc1ccccc1C(=O)NC(CC(C)C)C(=O)N1CCN(c2ccccc2)CC1 (configuration not stated)	1.1	?	?	-2.2	-0.9
CC1(C)CC2(CC(c3ccccc3F)c3ccc(O)c(O)c3O2)NC(=S)N1 (configuration not stated)	1.5	?	?	-15.7	16.8
O=C(N/N=C/c1ccco1)c1cc(-c2ccccc2)nc2ccccc12	14.4	-6.0%	?	-38.7	23.4
SMILES	Cycloheximide cs	Pf growth 48h	Pf growth 96h	HCMV antiviral	Shiga toxin inh
COc1ccc(C(=O)Nc2nnc(C(F)(F)F)s2)cc1	26.9*	142.6%	.	14.4	98.2*
COc1ccc(NC(=O)CSCc2cc(=O)c3cc(Cl)ccc3[nH]2)cc1	.	.	.	3.5	.
Oc1ccc(Nc2nc(-c3cccnc3)cs2)cc1	38.3*	75.6%	?	.	.
O=C(CCCOc1ccc(Cl)cc1)N1CCOCC1	10.5	24.0%	260.2%	32.0	30.4*
CC(C)C1Cc2[nH]c(=S)[nH]c(=O)c2C(c2ccc(F)cc2)O1 (configuration not stated)	.	.	.	-5.1	.
Cc1ccc(/C=N/NC(=O)c2ccccc2OCc2cccc(Br)c2)o1	15.2*	-29.2%	?	?	-9.2
CCOc1ccccc1CNC(=O)c1[nH]c2ccccc2c1Sc1ccccc1	.	.	.	-13.2	.
CCN1CCN(c2nc3ccccc3nc2C(C#N)C(=O)OCc2ccccc2)CC1 (configuration not stated)	-7.6	11.7µM*	?	2.4	-19.4
O=C1C(=O)N(CCS(=O)(=O)c2ccccc2)c2ccc(F)cc21	1.8	?	9.28µM*	?	5.8
Cc1ccc(C(C(=O)NC2CCCC2)N(C(=O)c2csnn2)C2CCCC2)o1 (configuration not stated)	-4.4	?	108.6%	-17.0	-13.7
O=C(COC(=O)c1cc(S(=O)(=O)Nc2ccccc2Cl)ccc1O)Nc1ccc(F)c(F)c1F	.	.	.	3.5	.
COc1cccc2c1OC1(N3CCOCC3)CCCCC1C2C[N+](=O)[O-] (configuration not stated)	.	.	.	-27.1	.
COC(=O)C(Cc1ccccc1)NC(=O)CCCC(=O)NCc1cccc(OC)c1 (configuration not stated)	-1.6	20.6%	-28.4%	-7.4	-7.6
COc1ccccc1-c1nc(SCc2ccccn2)n[nH]1	41.3*	50.3%	46.5%	52.5	75.8*
Cc1ccccc1Nc1nc(-c2ccccc2)c(C(=O)Nc2cccnc2)s1	15.6*	-9.4%	?	-23.2	-16.2
CCCCN1CC(c2nc3ccccc3n2CCCCOc2ccccc2C)CC1=O (configuration not stated)	.	.	.	-68.4*	.
C1=C2C[N+]3(CCCC3)CC2Cc2ccc3ccccc3c21 (configuration not stated)	-1.9	.	0.738µM*	-65.0*	-24.2
COc1ccc(C(=O)n2nnc3ccccc32)cc1OC	-6.2	5.2%	7.1%	20.7	-13.7
COc1cccc(NC(=O)CNC(=O)c2ccccc2)c1	26.9*	61.6%	-1.1%	152.6	76.5*
NC(=O)C1CCCN(C(=S)NCc2ccc3c(c2)OCO3)C1 (configuration not stated)	-1.0	32.5%	0.0%	-4.7	-9.2
COc1ccc(NC(=S)N2CCCCCC2)cc1OC	-1.4	-11.5%	4.5%[5.75 µM]	-15.8	-1.3
O=C(NCC(c1ccco1)N1CCCCC1)c1cc2c(s1)CCCC2 (configuration not stated)	.	8.28µM*	1.65µM*	24.7	.
CN1OC(C)(CC(=O)NCc2ccccc2)N=C1c1ccccc1F (configuration not stated)	.	.	.	-11.6	.
S=C(NC1CCCCCC1)NC1CCCC1	1.2	8.5%	0.0%	-4.9	15.8
COC(=O)c1ccc(NC(=O)C2CCN(C(=O)Nc3ccccc3)CC2)cc1	.	?	4.65µM*	-18.8	.
O=C(CSc1nnc(-c2ccco2)n1-c1ccccc1Cl)Nc1cccc(C(=O)O)c1	-3.4	16.6%	8.5%	-18.5	3.6
CC1Cc2ccccc2N1CC(=O)Nc1ccc(Cl)c(S(=O)(=O)N(C)C)c1 (configuration not stated)	-2.6	9.28µM*	-53.7%	-32.3	-1.5

Screening data deposited in PubChem BioAssay by National Center for Advancing Translational Sciences (NCATS).
